We go through 8 molecules from PubChem BioAssay.

Values joined by “and” are separate entries in the source; they are usually repeats but may differ in a detail not shown here. Identical values can stand only once. Inconclusive results are not listed. Active and inactive are the calls of the source.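 How the source made its calls, unless noted: active means compounds killing one labelled cell type while sparing the other, by normalised counts and ratio limits, not self-fluorescent; inactive means the rest.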 Bridge positions count the residues as written; N and C are the ends. Square brackets hold non-standard residues; d marks the D form. Peptide text beside a SMILES is read from it. * marks the point of attachment. Heptanoyl(6-Me) = CC(C)CCCCC(=O)*; Dab = NCC[CH](N)C(=O)O

Test [1] in a line: liver-stage malaria parasite growth inhibition, primary screen, cell-based, HepG2, luciferase luminescence, HepG2 viability (AID 624349; in the data active means parasite load remaining mostly below about 12%, no sharp cut-off; inactive means mostly above about 10%;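 further: 100% = mean of DMSO negative control wells on the same plate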). Particulars: P. berghei liver stage in HepG2, luciferase luminescence, concentration not given here; parasite load remaining: stronger effect = lower value; viability: measured here: HepG2 viability without parasites.
Test [2] is described as follows: differential killing of epithelial or mesenchymal cells, primary screen, imaging, PC-3E GFP, TEM4-18 mCherry, co-culture (AID 1345086).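 On all read-outs here: cells exposed to compound for 72 h before imaging.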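 On red/green cell ratio (normalised): normalised mesenchymal count divided by normalised epithelial count so high means epithelial killing.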 Particulars: imaging cell counts, at 1 µM; for red/green cell ratio (normalised): actives lie on both sides, counts scaled to control wells, 1 = unselective.
Test [3] can be described thus: sensitizers of A549 cells to miR-34 induction, primary screen, imaging, A549 dox-inducible miR-34, nuclei and caspase counts (AID 1347080;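 active means compounds whose cell count with miR-34 switched on is under 0.7 times the count with it off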). The following applies: A549 miR-34 inducible, Hoechst nuclei count, 48 h.
A short description of test [4]: modifiers of HSF1 nuclear foci, imaging, Selleck Cancer Library (AID 1347162; in the data active means plate-normalised HSF1 focus index below about 0.46). Particulars: human cells, at 10 µM; SSMD: measured here: HSF1 foci SSMD mean; cell count: measured here: cell number; plate-normalised HSF1 focus index: stronger effect = lower value.
For test [5], the target named is NAD(+) hydrolase SARM1 (Homo sapiens) (UniProt Q6SZW1). Description: SARM1 TIR NADase inhibitors, cell lysate, NAD-Glo luminescence (AID 1508614;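 active means compound whose remaining NAD level is above about 45 nM, limit read from the data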). Particulars: SAM-TIR HEK293T lysate NADase, at 1 µM, stronger effect = higher value.
The target in test [6] is ATP-dependent translocase ABCB1 (Homo sapiens) (UniProt P08183). Description: MDR1 (ABCB1) efflux transporter inhibition, cell-based (AID 377; in the data active means fluorescence slope change above about 50%). Particulars: MDR1-expressing cells, fluorescent substrate accumulation slope; stronger effect = higher value; concentration not given here.
Test [7] is described as follows: antimalarial activity against Dd2 strain (AID 2302;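 active means growth inhibition above 50% at the single 2 µM test dose, taken to imply half-maximal potency below 2 µM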;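 further: 0% = DMSO untreated growth and 100% = chloroquine plus artemisinin killed control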). Particulars: P. falciparum Dd2 in RBCs, LDH growth readout, 72 h; at 2 µM; stronger effect = higher value.
Test [8] can be described thus: HepG2 cytotoxicity, primary screen, cytotoxicity control for P. falciparum antimalarial project, cell-based, ATP luminescence (AID 2303;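 active means inhibition above 50%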;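 further: 0% = DMSO wells and 100% = digitonin-killed cells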). Particulars: HepG2 viability, 24-48 h, at 10 µM, stronger effect = higher value.
Test [9] has as its target L-lactate dehydrogenase (Plasmodium falciparum (isolate CDC / Honduras)) (UniProt Q27743). Nature of the test: PfLDH activity inhibition – cell lysate, 3D7 strain, counter-screen for P. falciparum growth inhibition project (AID 2304; call rule not given here;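 further: 0% = vehicle and 100% = reference inhibitor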). The following applies: P. falciparum 3D7 crude extract, LDH APAD/NBT absorbance; at 2 µM; stronger effect = higher value.
A short description of test [10]: inhibition of 3D7 malaria parasite growth – strain 3D7 (AID 2306; call rule not given here;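 further: 0% = DMSO wells and 100% = chloroquine plus artemisinin control wells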). Particulars: P. falciparum 3D7 erythrocytic growth, LDH absorbance, 72 h; at 2 µM; stronger effect = higher value.
The nature of test [11]: hESC survival regulators, cell-based (AID 493140; call rule not given here;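 further: cells exposed to compounds for four days before counting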). The following applies: human embryonic stem cell survival screen; stronger effect = higher value.
Test [12] is described as follows: survival rescue of mitochondrial mutant cells in low glucose, primary screen, MELAS cybrids, Rieske KO mouse fibroblasts, CellTiter-Glo (AID 1508586;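 active means mean z-score across replicates of 1.96 or higher in either the MELAS or the Rieske mutant cell line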;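 further: z relative to plate mean and SD of compound and empty wells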). In general terms: ATP-based viability assays read luminescence as a measure of living cells.
Test [13] concerns the target Mitogen-activated protein kinase 7 (Homo sapiens) (UniProt Q13164). Nature of the test: ERK5 transactivation activators in reporter cells, primary screen, cell-based, HTS (AID 1508626;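 active means luciferase signal above three times the same-plate solvent-only control wells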;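 further: luciferase driven by Gal4-ERK5 fusion binding five Gal4 sites before minimal TATA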). Particulars: HeLa Gal4-ERK5 transactivation, 18 h, at 5 µM, stronger effect = higher value.
Test [14] is described as follows: viability rescue of complex I mutant cybrids, primary screen, cell-based, galactose medium, ATP luminescence (AID 1645843;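 active means z-score of at least 1.8 in each of two replicates, scored against plate mean and spread of sample wells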;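 further: positive z means more ATP and so rescue of galactose-driven cybrid death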). Particulars: complex I mutant cybrid cells, 72 h, stronger effect = higher value.
Setting [15] is: measured here: epithelial PC-3E GFP cell survival.
[16] abbreviates: measured here: mesenchymal TEM4-18 mCherry cell survival.
Where [17] appears, read: stronger effect = lower value, cell number ratio, induced over uninduced.
The mark [18] stands for this setting: measured here: relative caspase fold change +Dox/-Dox.
Where [19] appears, read: measured here: total cells with miR-34 induction, stronger effect = lower value.
Setting [20] is: measured here: total cells without miR-34 induction.

Chain of NAD(+) hydrolase SARM1 (Homo sapiens) (Q6SZW1 whole entry, looked up): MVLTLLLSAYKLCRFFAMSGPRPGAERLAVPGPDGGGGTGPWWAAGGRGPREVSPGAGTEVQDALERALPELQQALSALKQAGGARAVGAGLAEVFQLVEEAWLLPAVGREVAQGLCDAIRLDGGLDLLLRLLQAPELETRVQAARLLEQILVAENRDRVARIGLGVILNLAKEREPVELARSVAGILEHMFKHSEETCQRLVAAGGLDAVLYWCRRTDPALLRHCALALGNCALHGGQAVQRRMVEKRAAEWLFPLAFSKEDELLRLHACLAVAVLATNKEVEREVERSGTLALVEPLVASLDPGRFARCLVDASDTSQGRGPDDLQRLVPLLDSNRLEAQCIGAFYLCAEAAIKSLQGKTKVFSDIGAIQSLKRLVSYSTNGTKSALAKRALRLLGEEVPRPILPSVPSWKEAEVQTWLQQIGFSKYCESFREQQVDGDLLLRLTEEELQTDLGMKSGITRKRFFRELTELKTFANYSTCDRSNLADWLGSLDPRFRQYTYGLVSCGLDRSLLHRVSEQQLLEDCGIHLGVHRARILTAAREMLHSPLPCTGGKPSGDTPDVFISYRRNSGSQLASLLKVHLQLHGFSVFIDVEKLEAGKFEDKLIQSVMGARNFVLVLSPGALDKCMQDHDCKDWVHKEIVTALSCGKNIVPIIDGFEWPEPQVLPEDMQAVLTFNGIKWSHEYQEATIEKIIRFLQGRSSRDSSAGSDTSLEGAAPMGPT
Chain of L-lactate dehydrogenase (Plasmodium falciparum (isolate CDC / Honduras)) (Q27743 whole entry, looked up): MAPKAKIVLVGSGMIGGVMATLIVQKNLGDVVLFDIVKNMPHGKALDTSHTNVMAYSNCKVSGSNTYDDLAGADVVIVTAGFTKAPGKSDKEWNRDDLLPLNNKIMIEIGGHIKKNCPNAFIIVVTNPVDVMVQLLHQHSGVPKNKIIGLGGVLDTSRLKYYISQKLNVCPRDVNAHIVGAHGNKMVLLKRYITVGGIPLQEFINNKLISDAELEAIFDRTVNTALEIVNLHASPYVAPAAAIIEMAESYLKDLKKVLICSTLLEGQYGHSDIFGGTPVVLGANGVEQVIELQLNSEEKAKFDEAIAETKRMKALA
Chain of ATP-dependent translocase ABCB1 (Homo sapiens) (P08183 whole entry, looked up): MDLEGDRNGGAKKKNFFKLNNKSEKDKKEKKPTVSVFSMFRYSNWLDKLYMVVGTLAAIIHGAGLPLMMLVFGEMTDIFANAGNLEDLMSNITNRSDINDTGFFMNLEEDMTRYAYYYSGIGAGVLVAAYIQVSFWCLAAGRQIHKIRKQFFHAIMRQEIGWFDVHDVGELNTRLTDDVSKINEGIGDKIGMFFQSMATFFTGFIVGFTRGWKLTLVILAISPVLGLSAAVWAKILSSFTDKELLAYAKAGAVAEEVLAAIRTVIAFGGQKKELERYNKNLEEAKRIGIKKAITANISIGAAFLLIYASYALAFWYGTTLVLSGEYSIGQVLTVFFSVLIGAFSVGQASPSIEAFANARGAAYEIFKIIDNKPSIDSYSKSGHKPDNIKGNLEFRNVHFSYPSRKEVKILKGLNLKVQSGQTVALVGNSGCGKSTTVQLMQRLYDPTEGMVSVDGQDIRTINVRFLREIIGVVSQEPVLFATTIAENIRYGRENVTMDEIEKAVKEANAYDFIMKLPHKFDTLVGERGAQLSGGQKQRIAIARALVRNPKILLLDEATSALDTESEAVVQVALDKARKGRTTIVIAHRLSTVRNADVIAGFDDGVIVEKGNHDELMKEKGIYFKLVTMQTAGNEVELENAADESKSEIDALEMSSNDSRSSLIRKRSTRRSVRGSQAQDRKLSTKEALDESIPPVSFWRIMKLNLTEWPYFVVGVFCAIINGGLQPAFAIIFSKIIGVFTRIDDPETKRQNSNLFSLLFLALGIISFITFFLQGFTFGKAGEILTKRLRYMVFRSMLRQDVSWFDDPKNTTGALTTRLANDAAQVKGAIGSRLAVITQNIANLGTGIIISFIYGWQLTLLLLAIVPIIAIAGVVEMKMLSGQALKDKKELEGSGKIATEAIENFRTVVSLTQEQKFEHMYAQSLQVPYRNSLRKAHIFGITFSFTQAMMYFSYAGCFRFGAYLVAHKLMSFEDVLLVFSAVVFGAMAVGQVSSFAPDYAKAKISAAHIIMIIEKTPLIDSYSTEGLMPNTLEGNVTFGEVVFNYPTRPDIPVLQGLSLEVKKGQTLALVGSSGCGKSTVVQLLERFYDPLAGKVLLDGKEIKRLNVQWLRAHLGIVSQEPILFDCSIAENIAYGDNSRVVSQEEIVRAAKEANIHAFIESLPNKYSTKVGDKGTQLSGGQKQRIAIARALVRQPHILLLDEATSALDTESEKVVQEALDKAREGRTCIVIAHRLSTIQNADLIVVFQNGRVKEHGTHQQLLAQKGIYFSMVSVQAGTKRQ
Chain of Mitogen-activated protein kinase 7 (Homo sapiens) (Q13164 whole entry, looked up, the tested form may be a part): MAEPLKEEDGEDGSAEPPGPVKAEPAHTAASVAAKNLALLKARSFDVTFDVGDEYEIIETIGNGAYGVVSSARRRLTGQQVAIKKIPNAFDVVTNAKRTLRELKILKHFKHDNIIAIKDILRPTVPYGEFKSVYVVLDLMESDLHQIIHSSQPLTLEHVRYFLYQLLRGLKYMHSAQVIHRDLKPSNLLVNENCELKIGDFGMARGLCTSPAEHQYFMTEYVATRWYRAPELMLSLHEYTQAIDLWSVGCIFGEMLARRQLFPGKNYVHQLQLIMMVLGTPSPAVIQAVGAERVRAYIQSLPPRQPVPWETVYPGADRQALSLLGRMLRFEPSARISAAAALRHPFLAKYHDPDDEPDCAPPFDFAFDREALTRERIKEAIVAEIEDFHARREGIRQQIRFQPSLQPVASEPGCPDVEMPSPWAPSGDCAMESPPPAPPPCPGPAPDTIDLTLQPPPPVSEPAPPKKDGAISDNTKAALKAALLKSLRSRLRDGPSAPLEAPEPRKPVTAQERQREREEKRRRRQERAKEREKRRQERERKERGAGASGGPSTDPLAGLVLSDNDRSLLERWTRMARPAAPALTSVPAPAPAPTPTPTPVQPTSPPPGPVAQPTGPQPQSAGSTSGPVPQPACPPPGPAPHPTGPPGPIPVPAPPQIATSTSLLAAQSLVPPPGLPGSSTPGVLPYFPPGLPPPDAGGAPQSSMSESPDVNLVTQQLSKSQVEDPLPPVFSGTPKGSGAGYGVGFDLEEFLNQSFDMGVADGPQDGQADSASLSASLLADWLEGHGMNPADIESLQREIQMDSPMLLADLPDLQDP

A word on the viability: it is a read-out of living cells in per cent, often relative to untreated cells. With `CCCC[C@@H](CC)COC(=O)c1ccccc1O`, the parasite load remaining in test [1] is 49.2% (inactive). For the same molecule, in test [1], the viability worked out at 118%. The red/green cell ratio (normalised) in [2] was 0.88 (inactive). For the same molecule, the values for the normalised cell number in [2] (setting [15]) and in [2] (setting [16]) were 1.19 and 1.04, respectively. The fold change was 0.858 (inactive) in test [3] (setting [17]) and 1.6 in [3] (setting [18]). The cell count in [3] (setting [19]) turned out to be 11400; in test [3] (setting [20]) it was 13300.

Turning to `CC(=O)O[C@@]12CO[C@@H]1C[C@H](O)[C@@]1(C)C(=O)[C@H](O)C3=C(C)[C@@H](OC(=O)[C@H](O)[C@@H](NC(=O)OC(C)(C)C)c4ccccc4)C[C@@](O)([C@@H](OC(=O)c4ccccc4)C12)C3(C)C` (some centres undefined), the red/green cell ratio (normalised) in [2] is 1.12 (inactive). In addition, in test [2] (setting [15]), the normalised cell number was 0.16. Moreover, the normalised cell number in test [2] (setting [16]) was found to be 0.18. Moreover, in test [4], the SSMD was 1.92, the cell count was 6830 and the plate-normalised HSF1 focus index is 1.1 (inactive).

In the case of `CC(C)(C)NC[C@H](O)COc1ccccc1C1CCCC1`, the red/green cell ratio (normalised) in test [2] is 1.04 (inactive). The normalised cell number in [2] (setting [15]) came out at 1.13; in [2] (setting [16]) it was 1.17. Also, the remaining NAD in test [5] is 10 nM (inactive).

In general, inhibition refers to the relative decrease from the control value, in per cent. On to `CN(Cc1cnc2nc(N)nc(N)c2n1)c1ccc(C(=O)NC(CCC(=O)O)C(=O)O)cc1` (centres undefined), for which, in test [6], the fluorescence slope change is -5.4% (inactive). In addition, the values for the growth inhibition in test [7] and in test [10] were 66% (active) and 91% (active), respectively. In addition, the inhibition in test [8] was 65% (active); in test [9], -1% (inactive). In addition, the survival in test [11] was 10.7 (inactive). Moreover, the red/green cell ratio (normalised) in [2] was 0.89 (inactive). The normalised cell number in [2] (setting [15]) was 1.15; in test [2] (setting [16]), 1.02. For the same molecule, the z-score in test [12] (MELAS cybrid survival, CellTiter-Glo 48 h, stronger effect = higher value) was -0.53 (inactive) and 1.15 (inactive); in test [12] (Rieske KO mouse fibroblast survival, CellTiter-Glo 72 h), 0.183 and -0.283; in [14] it was -1.2 (inactive). Further, in [5], the remaining NAD is 10 nM (inactive). Besides, in [13], the luciferase signal was 32 AU (inactive).

`C[C@]12CCC(=O)C=C1C=CC1C2CC[C@@]2(C)C1CC[C@@]21CCC(=O)O1` (some centres undefined): the parasite load remaining in test [1] is 99.9% (inactive) and 38.4% (inactive). Also, the viability in test [1] was 91.3% and 97%. For the same molecule, the red/green cell ratio (normalised) in test [2] is 0.76 (inactive). Further, the normalised cell number in test [2] (setting [15]) came out at 1.2; in test [2] (setting [16]), 0.92. Besides, the figures for the fold change in test [3] (setting [17]) and in test [3] (setting [18]) were 0.895 (inactive) and 1.44, respectively. In addition, the cell count in test [3] (setting [19]) was 11200; in test [3] (setting [20]), 12500.

Consider `CC(=O)OCC(=O)[C@@]1(O)CCC2C3CCC4=CC(=O)CC[C@]4(C)[C@@]3(F)[C@@H](O)C[C@@]21C` (some centres undefined), for which the parasite load remaining in [1] was 127% (inactive) and 70.7% (inactive). For the same molecule, the viability in test [1] was 75.9% and 93.9%. In [2], the red/green cell ratio (normalised) is 1.57 (inactive). The results for the normalised cell number in test [2] (setting [15]) and in [2] (setting [16]) were 0.85 and 1.34, respectively. Further, the fold change in test [3] (setting [17]) is 0.879 (inactive); in test [3] (setting [18]), 1.47. The results for the cell count in test [3] (setting [19]) and in test [3] (setting [20]) were 6890 and 7830, respectively.

For `CC(=O)OCC(=O)[C@@]1(OC(C)=O)[C@@H](C)CC2C3C[C@H](F)C4=CC(=O)C=C[C@]4(C)[C@@]3(F)[C@@H](O)C[C@@]21C` (some centres undefined), the parasite load remaining in test [1] is 202% (inactive). Besides, the viability in test [1] was found to be 105%. In addition, the red/green cell ratio (normalised) in test [2] is 1.18 (inactive). In addition, the normalised cell number in test [2] (setting [15]) came to 1.13; in [2] (setting [16]), 1.34. Also, the fold change is 0.928 (inactive) in test [3] (setting [17]) and 4.21 in [3] (setting [18]). Moreover, the cell count is 7220 in test [3] (setting [19]) and 7780 in test [3] (setting [20]).

Turning to `CCC(C)C1NC(=O)C(CCN)NC(=O)C(NC(=O)C(CCN)NC(=O)C(NC(=O)C(CCN)NC(=O)CCCCC(C)C)C(C)O)CCNC(=O)C(C(C)O)NC(=O)C(CCN)NC(=O)C(CCN)NC(=O)C(C(C)CC)NC1=O` (centres undefined) ({Heptanoyl(6-Me)}-[Dab]T[Dab][Dab][Dab]II[Dab][Dab]T; lactam 4-C; configuration not given here), the parasite load remaining in test [1] is 49.5% (inactive). In [1], the viability amounted to 98.1%. Moreover, in [2], the red/green cell ratio (normalised) is 0.79 (inactive). The normalised cell number in [2] (setting [15]) worked out at 1.14; in test [2] (setting [16]), 0.9. The fold change in test [3] (setting [17]) is 0.901 (inactive); in [3] (setting [18]), 3.33. The results for the cell count in [3] (setting [19]) and in [3] (setting [20]) were 12400 and 13800, respectively.
